Screening results deposited in PubChem by National Center for Advancing Translational Sciences (NCATS).
Hits are enriched below; roughly 1.3% of the tested compounds scored in any of these assays.
RXFP1 agonist: activates the human relaxin receptor RXFP1; Q9HBX9; HEK293T-RXFP1 cAMP TR-FRET, 30 min; response scale: percent of porcine relaxin response, buffer zero; Potency, µM (highest dose often 57.5 µM), inactives show at the top dose activation, most hits filed as activators; 0.3% of 370,000 active; AID 2676; active = well fitted activation curve with a large enough effect; inconclusive = small, poorly fitted or top-dose-only effect; also: potency is read from the fitted curve at half-maximal effect; % is scaled to controls: 0 for no effect and ±100 for the full control effect; nearly all actives have a fitted effect of over 60% in size
Target sequence (Q9HBX9 whole entry, looked up): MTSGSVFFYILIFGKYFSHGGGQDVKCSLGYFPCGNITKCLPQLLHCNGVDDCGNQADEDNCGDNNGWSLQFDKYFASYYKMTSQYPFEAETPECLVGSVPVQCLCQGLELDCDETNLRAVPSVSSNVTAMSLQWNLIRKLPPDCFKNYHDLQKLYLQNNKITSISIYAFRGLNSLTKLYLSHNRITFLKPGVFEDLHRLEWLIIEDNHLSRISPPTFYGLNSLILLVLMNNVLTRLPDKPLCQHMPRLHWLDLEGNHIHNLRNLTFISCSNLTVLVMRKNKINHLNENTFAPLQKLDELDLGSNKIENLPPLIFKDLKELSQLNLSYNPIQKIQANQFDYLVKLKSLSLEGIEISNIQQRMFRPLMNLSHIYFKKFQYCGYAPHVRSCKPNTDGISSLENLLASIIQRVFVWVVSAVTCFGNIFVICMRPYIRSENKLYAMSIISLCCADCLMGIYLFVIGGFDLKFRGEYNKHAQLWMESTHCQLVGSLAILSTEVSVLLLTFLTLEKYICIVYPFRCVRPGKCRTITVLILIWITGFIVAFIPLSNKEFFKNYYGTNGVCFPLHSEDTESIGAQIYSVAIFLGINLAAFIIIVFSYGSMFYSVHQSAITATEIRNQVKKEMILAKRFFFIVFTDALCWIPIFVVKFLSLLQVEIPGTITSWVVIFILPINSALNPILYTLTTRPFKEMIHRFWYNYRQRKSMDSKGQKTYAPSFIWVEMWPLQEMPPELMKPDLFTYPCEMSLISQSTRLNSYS
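Agonist response is measured as cAMP accumulation in an RXFP1-transfected HEK293T line under PDE4 inhibition. Values are scaled between buffer-only and 29 nM porcine relaxin, and EC50s come from standard Hill equation fits.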
gsp antagonist: antagonizes gsp, the McCune-Albright syndrome mutation. gsp-mutant cells, cAMP HTRF, 30 min. 0.4% of 340,000 active. Potency, µM (top dose mostly 76.9 µM), without a hit: at the highest dose activity change, negative = inhibition, actives largely listed as inhibitors; calls by dose curve; cell line not stated here;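 also: intracellular cAMP measured with PDE inhibitor Ro 20-1724 present during compound exposure; potency is read from the fitted curve at half-maximal effect; % is scaled to controls: 0 for no effect and ±100 for the full control effect; nearly all actives have a fitted effect of over 65% in size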
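Measurement of cellular cAMP by homogeneous time-resolved fluorescence following a 30 min compound exposure at 37C. The PDE inhibitor […] was present throughout; the assay buffer was DPBS with 0.05% BSA and 0.005% Tween 20.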
Akt phos inh: inhibitors of Akt phosphorylation; Neuro2A IGF-stimulated pAkt S473 HTRF, 20 min; hits give low values; activity change, % for hits at 50 µM; 0.32% of 360,000 active; in the data active = activity change below about -80%; inconclusive = mostly about -51% to -80%; also: % is scaled to controls: 0 for no effect and ±100 for the full control effect
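Neuro2A cells in DMEM with 0.5% FBS, overnight at 37 deg C, given compound at single 50 µM final, then IGF (6 nM final) for 20 min at 37 deg C. Lysed; phospho-Akt Ser473 by HTRF after 24 h, 665/615 ratio.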
RXFP1 antag: RXFP1 (human) relaxin receptor antagonism; Q9HBX9; HEK293-RXFP1, relaxin-stimulated cAMP HTRF, 30 min; hits give low values; activity change, negative = inhibition, % at 57.5 µM; 0.59% of 350,000 active;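 active = activity change of -60% or lower, but not beyond a set lower limit; inconclusive = change between -60% and -40%, or beyond the set limit; inactive = change above -40%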; also: % is scaled to controls: 0 for no effect and ±100 for the full control effect
gsp ag: activates gsp, the McCune-Albright syndrome mutation; gsp mutant cells, cAMP HTRF, 30 min; Potency, µM (titrated, usually from 76.9 µM), inactives show at the top dose activation (cAMP increase), actives largely listed as activators; 0.13% of 340,000 active; active = well fitted activation curve with a large enough effect; inconclusive = small, poorly fitted or top-dose-only effect, or another doubt; inactive = no such curve, though single readings can be large or run the other way; cell line not stated here;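 also: phosphodiesterase inhibitor Ro 20-1724 added with compounds to block cAMP breakdown; potency is read from the fitted curve at half-maximal effect; nearly all actives have a fitted effect of over 60% in size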
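Cells stably selected in G418 were plated at 2000/well, grown 16-24 hr, then given compounds in DMSO with the PDE inhibitor […] (300 uM solution added) for 30 min at 37C; cAMP was read by HTRF.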
* = called active by the depositor; i = inactive; ? = inconclusive; · = no result given; [ ] = remark or other dose.

SMILES | RXFP1 agonist | gsp antagonist | Akt phos inh | RXFP1 antag | gsp ag
CCCCNc1c(-c2cccc(-c3cc(C(C)=O)cs3)c2)nc2ccc(C)cn12 | 0% | 35µM* | i | · | ·
Cc1cc(C)n(S(=O)(=O)c2cc(Cl)ccc2Cl)n1 | 0% | -11% | -121%* | 1 | -16%
O=C(Cn1c(=O)n(-c2ccccc2)c(=O)c2ccc(C(=O)NCc3ccc4c(c3)OCO4)cc21)Nc1ccc(F)cc1 | 15% | · | · | · | ·
Cc1ccc(O)c(N=Cc2cc(Cc3ccccc3)cc([N+](=O)[O-])c2O)c1 | -1% | ? | i | ? | 2%[15.4 µM]
FC(F)(F)c1cccc(Nc2nc3nonc3nc2Nc2ccc(Cl)cc2)c1 | 2% | · | · | -82* | ·
Cc1c(C)c2c(c(C)c1OC(=O)CCC(=O)OCCO)CC[C@](C)(CCC[C@H](C)CCC[C@H](C)CCCC(C)C)O2 | · | · | · | -19 | ·
O=C(CN1CCN(C(=O)c2ccc(-c3nc4ccccc4s3)o2)CC1)Nc1ccccc1Cl | 0% | 18µM* | i | -38 | -4%[15.4 µM]
Cc1ccc(C)c(NC(=O)NCCN2CCCCC2)c1 | 1% | 5% | i | -77* | -8%
O=C(CC1SC(=O)N(c2ccccc2)C1=O)Nc1ccc(Cl)cc1 (stereo not given) | 1% | -1% | i | -70* | -19%[15.4 µM]
Cc1cccc(NC2=CC(c3cccc(Br)c3)N(c3cccc(C)c3)C2=O)c1 (stereo not given) | 2% | · | · | -32 | ·
CS(=O)(=O)NCCSCc1ccc(Cl)cc1 | 0% | -10% | -108%* | 5 | 1%
Cc1noc(NS(=O)(=O)c2ccc(NC(=O)c3ccc(N4C(=O)c5ccccc5C4=O)cc3)cc2)c1C | 5% | 3% | i | -33 | -2%[15.4 µM]
N#CC1=C(N)OC2=C(C(=O)CCC2)C1CCc1ccccc1 (stereo not given) | 3% | 9% | i | 3 | 4%
CCn1c(=O)c2c(nc(C=Cc3ccc(OC)c(OC)c3)n2C)n(CC)c1=O | · | · | · | -11 | ·
Cc1ccc2ccc(Cl)cc2n1 | · | · | · | 10 | ·
CCOc1ccccc1CNC(=O)c1ccc2c(c1)sc1nc(-c3cccc(OC)c3)cn12 | 6% | · | · | 15 | ·
CCOc1ccc(C(=O)c2cn(CC(=O)Nc3ccc(F)cc3)c3cc4c(cc3c2=O)OCO4)cc1 | 10% | · | · | · | ·
Cc1ccc(/C=C2\SC(=S)N(CCC(=O)NNS(=O)(=O)c3ccccc3)C2=O)cc1 | -139% | 50µM* | i | -6 | -14%[15.4 µM]
O=C(CSc1ccc(-c2ccc3c(c2)OCO3)nn1)Nc1nccs1 | ? | 11% | i | 4 | -5%[15.4 µM]
Cc1cc(C)c(O)c(-c2n[nH]c3c2C(c2cccc(O)c2)N(Cc2ccco2)C3=O)c1 (stereo not given) | -2% | -20% | i | -80* | -19%
COc1ccc(C(=O)COC(=O)c2cccs2)cc1 | · | -1% | i | 11 | 2%
CCOc1ccccc1NC(=O)N1C2CCCC1CC(NC(=O)C1CC1)C2 (stereo not given) | 0% | 2% | -88%* | -13 | ?
O=C(COc1ccc(Cl)cc1)Nc1ncc([N+](=O)[O-])s1 | 0% | 35µM* | i | -33 | 3%[15.4 µM]
CC(C)Oc1ccc(CNC(=O)c2sc3ncccc3c2-n2cccc2)cc1 | 4% | · | · | -39 | ·
Cc1ccc2[nH]cc(CCNC(=O)c3ccco3)c2c1 | -2% | -10% | i | 8 | 4%
SMILES | RXFP1 agonist | gsp antagonist | Akt phos inh | RXFP1 antag | gsp ag
COc1ccc(CN2CCN(c3ncnc4scc(-c5ccc(F)cc5)c34)CC2)cc1 | -1% | -46% | i | -61* | -12%[15.4 µM]
O=C(Nc1ccc2c(c1)CCCN2C(=O)c1cccs1)c1cccc(C(F)(F)F)c1 | 0% | · | · | -4 | ·
CC(Sc1ccc2ccccc2n1)C(=O)O (stereo not given) | 11µM* | 16% | i | 48 | 133%[15.4 µM]
Cc1cc(C(=O)CSc2nc3ccccc3c(=O)[nH]2)c(C)n1CC1CCCO1 (stereo not given) | 0% | 35µM* | i | -32 | 6%[15.4 µM]
CN(Cc1ccccc1)c1nc2c(c(=O)[nH]c(=O)n2C)n1CCOc1ccccc1 | 5% | 20% | -124%* | 11 | -3%
Cc1cc(Br)ccc1NC(=O)c1cn(C2CCCC2)c(=O)c2c1c1ccccc1n2C | ? | · | · | -18 | ·
COc1ccccc1NC(=O)COC(=O)c1c(C)nn(-c2ccccc2)c1C | 0% | 32µM* | i | -13 | 0%
O=C(NC(=S)Nc1ccc2c(c1)OCCO2)c1ccccc1 | -1% | 32µM* | i | 0 | -31%
CCC(C)C(=O)Nc1c2c(nc3c1CCC3)CCCC2 (stereo not given) | 2% | -4% | -101%* | 1 | -2%
Cc1sc(NC(=O)CSC2=NCCS2)nc1-c1ccccc1 | 0% | -9% | i | 6 | 1%
COc1ccc(C=C2C=C(C(C)(C)C)C(=O)C(C(C)(C)C)=C2)cc1OC | 0% | -9% | i | -88* | -2%
COc1ccc(OC)c(CNC(=O)CCc2c(C)nc3c(c2C)c(=O)n(C)c(=O)n3C)c1 | 1% | · | · | · | ·
O=C(CSc1nc(=O)n(Cc2ccncc2)c2c1CCC2)Nc1cccc(F)c1 | 7% | · | · | · | ·
COc1ccc(C(=O)NC2CCCCC2)cc1S(=O)(=O)N1CCOCC1 | 1% | 4% | i | -1 | -3%
C=CCn1c(=O)[nH]c2cc(C(=O)N3CCN(c4cccc(Cl)c4)CC3)ccc2c1=O | 0% | 32µM* | i | -6 | -42%
O=C(CCc1ccccc1Cl)NC1CCCN(c2ccc(C(F)(F)F)cn2)C1 (stereo not given) | -1% | 4% | i | 1 | 10%
Cc1cc2c(cc1C)/C(=N/NC(=O)c1ccccn1)CCC2 | -1% | -16% | i | -93* | -13%[15.4 µM]
